# Source: PubChem BioAssay AID504832 (National Center for Advancing Translational Sciences (NCATS), 2011)
# Hit rate of the full screen: of about 310,000 compounds, about 18,000 (5.8%) were called active. Not shown: some 22% with an inconclusive outcome. The call rests on the fitted dose curve; in most records, active means well fitted inhibition curve with a large enough effect; inconclusive means small, poorly fitted or top-dose-only effect, or another doubt; inactive means no such curve, though single readings can be large or run the other way. Many of the other results were omitted from the sample, so actives are more common in it than they were.
# Experiment: Primary qHTS for delayed death inhibitors of the malarial parasite plastid, 48 hour incubation
# Settings: P. falciparum luciferase growth in erythrocytes; series mostly up to 28.7 µM; activity change, negative = inhibition: at the top concentration
# Text: The goal of this screen is to discover new antimalarial compounds that act by inhibiting the development of the apicoplast in the malarial parasite Plasmodium falciparum. The biochemical processes that make this organelle essential for erythrocytic stage parasites are not well understood. However, antibiotics such as azithromycin and tetracycline, which target the apicoplast translational machinery, have a potent antimalarial effect.
# We have developed a cell-based assay that measures parasite growth based on the expression of an integrated copy of a firefly luciferase reporter. To detect small molecules that cause this "delayed death" phenotype, erythrocytes infected with the luciferase-expressing parasites were incubated with compounds for either one or two generations, corresponding to 48 and 96 hours, respectively. Compounds that inhibit parasite growth in the second generation, but not the first, should be enriched in antimalarials that target the apicoplast. Growth inhibition is detected by a decrease in luciferase activity.
# Assay Provider: David Fidock and Eric Ekland, Columbia University
# Keywords: NIH Roadmap, MLPCN, MLI, MLSMR, qHTS, NCGC, qHTS, malaria, luciferase, viability
# Four microliters of culture medium (RPMI 1640 with 0.5% w/v Albumax (GIBCO), 24 mM sodium bicarbonate and 10 ug/mL gentamycin) were dispensed by a Multi-drop Combi into white solid 1536-well plates (Grenier) and 23 nL compound was added by a pin tool. Four microliters of infected erythrocytes (2% hematocrit, 0.1% parasitemia final concentration) in culture medium were dispensed and the plates incubated for 48 hours at 37 C in 5% CO2. Two microliters of luciferase detection reagent was added and luminescence was detected by a ViewLux (PerkinElmer) reader.
# On the % scale 0 is the no-effect control and ±100 the full control effect; potency means the concentration at half of the fitted maximal effect.
SMILES,"activity change, negative = inhibition",Potency
O=C1c2cccc3cccc(c23)C(=O)N1CCCCCc1n[nH]c(=S)o1,-2.6% (inactive),
CCC(c1nnnn1C1CCCC1)N(Cc1cccs1)Cc1cc2cccc(C)c2[nH]c1=O (configuration not stated),,10.4 µM (active)
Cc1ccc(NC(=O)COc2ccc(/C=N\NC(=O)c3cccnc3)cc2)cc1C,-4.91% (inactive),
O=C(Nc1ccc(C(F)(F)F)cc1)c1cccc(-n2cnnn2)c1,,10.4 µM (active)
CCO[C@H]1OC(C(=O)N2CCOCC2)=C[C@@H](c2ccc3c(c2)OCO3)[C@@H]1CCCO,39.8% (inactive),
N#C/C=C\Oc1ccc(Cl)cc1N,,7.38 µM (active)
NS(=O)(=O)c1ccc(N=Nc2c(O)[nH]c3ccc(Br)cc23)cc1,-18.2% (inactive),
CC1(C)O[C@@H]2[C@H](O1)[C@@H](COS(=O)(=O)O)O[C@H]2n1cnc2c(=O)[nH]cnc21,40.8% (inactive),
COc1ccc(Cl)cc1NC(=O)c1oc(C)nc1C,24% (inactive),
O=C1C2CCCN2C(=O)N1CCCCN1CCN(c2cccc(C(F)(F)F)c2)CC1 (configuration not stated),-19.8% (inactive),
CCOc1ccc(CN(C)C(=O)c2ccc(=O)[nH]c2)cc1,-2.06% (inactive),
O=C(Cc1ccccc1)Nc1cccc(NC(=O)c2ccccc2)c1,312% (inactive),
CC(C)NC(=S)NN=C1CCCCCCCCCCC1,,11.7 µM (active)
CCOc1ccccc1NC(=O)NC1CCCCCCC1,-19.6% (inactive),
COc1cccc(/C=N/Nc2ncc(C(F)(F)F)cc2Cl)c1O,,1.04 µM (active)
CN(C)Cc1ccccc1C1(O)c2ccccc2CSc2ccccc21 (configuration not stated),0% (inactive),
S=C(NCC1CCCO1)N1CCN(c2ccc(Cl)c(Cl)c2)CC1 (configuration not stated),-30.4% (inactive),
O=C(Nc1ccc(O)cc1)c1ccc(NC(=O)c2ccco2)cc1,81.7% (inactive),
Cc1ccc(S(=O)(=O)N2CCN(c3ccccc3)CC2)cc1C,13.1% (inactive),
CN(CCO)Cc1csc2ccc(Br)cc12,25.9% (inactive),
O=C(CSc1nc(=O)n2ccccc2n1)Nc1ccc2c(c1)OCCO2,38.7% (inactive),
COc1ccc(CC(=O)NC(C)CCc2ccccc2)cc1 (configuration not stated),-23% (inactive),
Nc1nonc1-n1nnc(C(=O)N/N=C/c2ccc(Cl)cc2)c1-c1ccc2c(c1)OCO2,,0.329 µM (active)
COc1cc(F)c(C2=CC(=O)CC(C)(C)C2)cc1F,28.7% (inactive),
CCc1nc(Nc2ccc3nccnc3c2)c2oc3ccccc3c2n1,,1.04 µM (active)
COc1ccc(CNC(=O)CN2CCC(n3nnc4cc(F)ccc43)CC2)cc1,-23.1% (inactive),

SMILES,"activity change, negative = inhibition",Potency
COc1ccc2cc(C(=O)O)n(CC(=O)c3ccccc3)c2c1,18.2% (inactive),
S=C(Nc1ccc(Cl)cc1Cl)N1CCCC1,54.8% (inactive),
COc1ccccc1NC(=O)CSc1nnc(Cc2cccn2C)n1-c1ccc(F)cc1,,10.4 µM (active)
COCc1cc(=O)n2[nH]c(C)c(-c3ccccc3)c2n1,-9.29% (inactive),
COc1ccccc1C1SCCN1C(=O)c1ccc([N+](=O)[O-])cc1 (configuration not stated),-5.95% (inactive),
Cc1c(NS(=O)(=O)c2cc(C(=O)NCCc3ccc(F)cc3)cc(Cl)c2Cl)c(=O)n(-c2ccccc2)n1C,-17% (inactive),
NC(=O)c1cc(S(=O)(=O)NCCCc2ccco2)cs1,-26.8% (inactive),
Cc1ccc(-n2ncc3c2CC(C)(C)CC3NC(=O)CCc2cnn(C)c2)cc1 (configuration not stated),-10.4% (inactive),
CC(O)COc1ccccc1 (configuration not stated),-5.11% (inactive),
COc1ccc(C(=O)NC(C)Cn2nc(C)cc2C)cc1OC1CCN(C(C)=O)CC1 (configuration not stated),-1.41% (inactive),
Cc1c(CN2CCC(CO)(CCOc3ccccc3)CC2)[nH]c2ccc(Cl)cc12,,3.7 µM (active)
O=C(NCCSc1ncc(-c2ccccc2)[nH]1)c1ccco1,2.49% (inactive),
CCOC(=O)c1[nH]ncc1CN1CCCC(C(=O)c2ccc(OC)cc2C)C1 (configuration not stated),21.3% (inactive),
CCOc1ccc(N(C)S(=O)(=O)c2cnc[nH]2)cc1,13.2% (inactive),
COc1ccc(N(CC(=O)N2CCCCCC2)S(=O)(=O)c2ccccc2)cc1,-24.9% (inactive),
COc1ccc(C2=NN(C(C)=O)C(c3ccccc3)C2)cc1 (configuration not stated),23% (inactive),
CC(=O)c1cc(CN2CCC(n3nccc3NC(=O)c3ccccc3Cl)CC2)cs1,-13.4% (inactive),
CSc1ncccc1C(=O)NCc1ccccc1Cl,14.7% (inactive),
COc1ccc(S(=O)(=O)N2CCN(C(=S)NCC3CCCO3)CC2)cc1OC (configuration not stated),,1.85 µM (active)
CCOC(=O)C1(Cc2ccccc2C)CCCN(C(=O)CN2C(=O)CSC2=O)C1 (configuration not stated),18% (inactive),
COc1ccccc1C(=O)Nc1ccnn1C1CCN(C(=O)C(C)(C)C)CC1,-1.89% (inactive),
CN(C)CCn1c2c(c(SCC(=O)Nc3ccccc3C(F)(F)F)nc1=O)CCCC2,5.64% (inactive),
COC(=O)Cn1c(O)c(N=NC(=O)OC)c2ccccc21,22.9% (inactive),
COc1ccccc1N1CCN(C(=O)c2c(-c3c(Cl)cccc3Cl)noc2C)CC1,,10.4 µM (active)
CC(C)C(=O)N1CCN(c2nc(-c3ccccc3)c3c(c2C#N)CC(C)(C)OC3)CC1,,13.1 µM (active)
O=C(CSC1=NS(=O)(=O)c2cc(F)ccc2N1)Nc1ccccc1F,13.4% (inactive),

SMILES,"activity change, negative = inhibition",Potency
O=C(NCCc1ccco1)C(=O)NCCC1CCCCN1S(=O)(=O)c1ccccc1 (configuration not stated),-21.1% (inactive),
Cc1ccc(-c2cc(C(=O)Nc3nn[nH]n3)c3ccccc3n2)c(C)c1,-32% (inactive),
COc1cc(Cl)c(C)cc1NC(=O)CN1CCCCCC1,3.43% (inactive),
CCc1ccccc1OCC(=O)Nc1ccc2c(c1)OCCO2,101% (inactive),
O=c1[nH]cnc(O)c1C(c1ccc(F)cc1)c1c(O)nc[nH]c1=O,-0.229% (inactive),
Cn1c(SCC(=O)OC2CCCCC2)nnc1-c1ccc(S(=O)(=O)N2CCCC2)cc1,,2.62 µM (active)
CCn1cc(CN2CCC(C(=O)Nc3cccc(-c4cccc(Cl)c4)c3)CC2)cn1,-76.4% (inactive),
CCOC(=O)c1c(-c2ccccc2)oc2ccc(OC(=O)N(C)C)cc12,-29.3% (inactive),
COCCNC(=O)c1ccc2nc(Cc3ccc(OC)c(OC)c3)oc2c1,4.16% (inactive),
O=C(NC1CCCCC1)c1ccc2c(=O)n(CC3CCCO3)c(=O)[nH]c2c1 (configuration not stated),-28.7% (inactive),
O=C(CSc1nccc(=O)[nH]1)Nc1ccc(N2CCOCC2)c(Cl)c1,23.8% (inactive),
O=C(OCC(=O)N1CCCC1)c1ccc(Cl)nc1,2.9% (inactive),
COc1ccccc1-n1c(C)nc2cc(C(=O)NCc3ccc4c(c3)OCO4)ccc21,14.5% (inactive),
COCCCn1c(Cc2csc(Nc3cccc(Cl)c3)n2)nnc1SCC(=O)OC1CCCCC1,,8.28 µM (active)
CCC(=C/c1sc2ccc3ccccc3c2[n+]1C)/C=C1\Sc2ccc3ccccc3c2N1C,,0.928 µM (active)
CC1CCN(C(=O)CCc2nnc3ccc(NCc4ccco4)nn23)CC1,0% (inactive),
Cc1ccc(-n2[nH]c(C)c(/C=N/N3C(=O)c4cccc5cccc(c45)C3=O)c2=O)cc1,-9.64% (inactive),
COc1ccccc1N(C(=O)Cn1nnc2ccccc21)C(C(=O)NCc1ccco1)c1ccc(C)o1 (configuration not stated),,13.1 µM (active)
CC1=NCCN1S(=O)(=O)c1cccc([N+](=O)[O-])c1,58.3% (inactive),
CN1CCN(/N=C/c2c[nH]c3ccccc23)CC1,60.3% (inactive),
Cn1nccc1C(=O)NC1CCCc2c1cnn2-c1ccccc1F (configuration not stated),-4.57% (inactive),
O=C(CN(C(=O)c1csnn1)c1cccc(Cl)c1)NC1CCCC1,3.32% (inactive),
Cc1[nH]c2ccccc2c1C(=O)CN1CCCC(C)C1 (configuration not stated),-28% (inactive),
CCN(CC)c1ccc(C2C3CCCCC3(O)CCN2CC(=O)Nc2ccccc2)cc1 (configuration not stated),0% (inactive),
COc1ccc(NC(=O)CN2CCN(S(=O)(=O)c3ccc(F)cc3)CC2)cc1Cl,-13.7% (inactive),
C=CCOc1ccc(/C=C2/C(=O)ON=C2C)cc1OCC,24.4% (inactive),

SMILES,"activity change, negative = inhibition",Potency
CC(C)Oc1ccc(S(=O)(=O)N2CCOCC2)cc1NC(=O)C1CCCC1,-22.1% (inactive),
O=S(=O)(Nc1cccc(-n2cnnn2)c1)c1cnc(Cl)c(Cl)c1,-12.1% (inactive),
COc1ccc(Br)cc1/C=N/n1c(C)nnc1C,0.549% (inactive),
CS(=O)(=O)N(CC(=O)N1CCOCC1)c1cccc(Cl)c1Cl,0.916% (inactive),
CC(C)n1ncc2c(C(=O)Nc3ccc(CC#N)cc3)cc(C3CC3)nc21,,14.7 µM (active)
CN(CC(=O)Nc1cccc(F)c1)C(=O)C1=COCCO1,-28.3% (inactive),
CCOc1ccc(N2C(=O)CSC2=NC#N)cc1,-21.6% (inactive),
CC(C)c1ccc2c(c1)c(SC(C)(C)C)c(CC(C)(C)C(=O)O)n2Cc1ccc(Cl)cc1,,8.28 µM (active)
O=c1ccc(-c2ccc(S(=O)(=O)Nc3ccccc3)o2)n[nH]1,18.2% (inactive),
CCc1cc(=O)oc2c(C)c(OCC(=O)N3CC[C@@]4(O)CCCC[C@H]4C3)ccc12,-23.9% (inactive),
CN(Cc1c(F)cccc1Cl)C(=O)CNC(=O)c1ccc2c(c1)OCO2,24.5% (inactive),
Cc1nn(C)c(C)c1NS(=O)(=O)c1ccc(OC(F)(F)F)cc1,9.37% (inactive),
O=Cc1c(NCCCN2CCCC2=O)c2ccccc2[nH]c1=O,-0.852% (inactive),
Cc1cc2nc3c(=O)n(Cc4ccccc4)c(=O)[nH]c3nc2cc1N,-1.25% (inactive),
COc1cc(CC(=O)Nc2nc(-c3ccc(F)c(F)c3)cs2)cc(OC)c1OC,-25.2% (inactive),
O=C(O)Cc1ccc(NC(=O)Nc2cccc3ccccc23)cc1,11% (inactive),
NS(=O)(=O)c1cccnc1Nc1cccc(Cl)c1,33.3% (inactive),
COCCn1c(SCC(=O)N2CCCCCC2)nc2c(c1=O)SCC2,-12.2% (inactive),
CCOC(=O)N1CCN(CC(=O)c2c(C)[nH]c3ccccc23)CC1,-7.87% (inactive),
COCCn1c(Cc2cccn2C)nnc1SCC(=O)Nc1nccs1,-4.4% (inactive),
COC(=O)Cc1ccc(OCC(=O)NC2CCCC2)cc1,-4.97% (inactive),
Cc1noc(C)c1C(=O)NCCc1ccc(S(N)(=O)=O)cc1,-3.59% (inactive),
Cc1cc(C)c(C#N)c(SCC(=O)N(CC(C)C)C2CCS(=O)(=O)C2)n1 (configuration not stated),-10.3% (inactive),
Cc1cccc(NC(=O)c2ccc([N+](=O)[O-])o2)c1,,13.1 µM (active)
